Of roughly 7,900 targets only a part is listed; those with a hit were picked by preference. About 0.6% of all pairs of compound and target were hits. Values without a mark were called inactive.
Compound: C[C@H](C1=CC=C(C=C1)C(=O)NC2=C3C=CNC3=NC=C2)N
Experiment: log2 fold change, soluble protein after heating vs DMSO (PISA); higher = thermal stabilisation; K562 cells, 10 uM, 30 min; active = over 0.2 and 3.5 SD of the protein, either way, in both replicates (recomputed)
How it was run: (§1)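 K562 cells (2×10^6 cells/mL) were treated with 10 μM compound for 30 min, and aliquots were heated for 3 min over 48°C-58°C. Pooled aliquots were extracted in PBS with 0.5% NP-40 at 4°C, and the supernatant after 21,000xg for 90 min was measured by TMTpro 16plex LC-MS/MS with channel sums equalised. Reported thermal stability, relative to control samples and from duplicates, is a log2 fold change.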

Sequence of UniProt P17980 (P17980 whole entry, looked up): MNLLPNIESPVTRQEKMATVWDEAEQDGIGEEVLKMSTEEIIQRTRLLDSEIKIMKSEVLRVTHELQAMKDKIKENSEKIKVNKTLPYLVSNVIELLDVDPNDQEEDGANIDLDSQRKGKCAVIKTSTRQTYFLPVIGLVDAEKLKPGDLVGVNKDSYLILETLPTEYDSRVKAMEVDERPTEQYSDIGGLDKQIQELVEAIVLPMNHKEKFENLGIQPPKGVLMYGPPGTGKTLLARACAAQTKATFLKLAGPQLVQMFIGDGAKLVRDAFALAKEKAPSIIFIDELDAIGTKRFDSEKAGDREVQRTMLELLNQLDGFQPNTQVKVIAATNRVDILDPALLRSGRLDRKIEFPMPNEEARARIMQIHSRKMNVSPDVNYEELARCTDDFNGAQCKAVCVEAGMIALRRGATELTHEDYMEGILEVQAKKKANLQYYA
Sequence of UniProt P06454 (P06454 whole entry, looked up): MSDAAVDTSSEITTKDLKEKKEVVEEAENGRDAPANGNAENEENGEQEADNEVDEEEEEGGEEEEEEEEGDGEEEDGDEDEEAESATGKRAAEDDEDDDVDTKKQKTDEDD
Sequence of UniProt Q00577 (Q00577 whole entry, looked up): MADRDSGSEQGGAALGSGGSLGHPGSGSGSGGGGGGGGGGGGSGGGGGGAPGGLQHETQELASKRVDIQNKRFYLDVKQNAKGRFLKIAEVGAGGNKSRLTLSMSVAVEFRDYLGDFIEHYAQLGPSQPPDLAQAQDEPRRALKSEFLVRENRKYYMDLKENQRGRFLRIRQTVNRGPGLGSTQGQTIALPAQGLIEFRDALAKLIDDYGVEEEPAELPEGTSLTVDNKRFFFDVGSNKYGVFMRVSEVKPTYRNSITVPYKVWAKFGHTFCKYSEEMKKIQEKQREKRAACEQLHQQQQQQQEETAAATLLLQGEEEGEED
Sequence of UniProt Q9Y2I7 (Q9Y2I7 whole entry, looked up): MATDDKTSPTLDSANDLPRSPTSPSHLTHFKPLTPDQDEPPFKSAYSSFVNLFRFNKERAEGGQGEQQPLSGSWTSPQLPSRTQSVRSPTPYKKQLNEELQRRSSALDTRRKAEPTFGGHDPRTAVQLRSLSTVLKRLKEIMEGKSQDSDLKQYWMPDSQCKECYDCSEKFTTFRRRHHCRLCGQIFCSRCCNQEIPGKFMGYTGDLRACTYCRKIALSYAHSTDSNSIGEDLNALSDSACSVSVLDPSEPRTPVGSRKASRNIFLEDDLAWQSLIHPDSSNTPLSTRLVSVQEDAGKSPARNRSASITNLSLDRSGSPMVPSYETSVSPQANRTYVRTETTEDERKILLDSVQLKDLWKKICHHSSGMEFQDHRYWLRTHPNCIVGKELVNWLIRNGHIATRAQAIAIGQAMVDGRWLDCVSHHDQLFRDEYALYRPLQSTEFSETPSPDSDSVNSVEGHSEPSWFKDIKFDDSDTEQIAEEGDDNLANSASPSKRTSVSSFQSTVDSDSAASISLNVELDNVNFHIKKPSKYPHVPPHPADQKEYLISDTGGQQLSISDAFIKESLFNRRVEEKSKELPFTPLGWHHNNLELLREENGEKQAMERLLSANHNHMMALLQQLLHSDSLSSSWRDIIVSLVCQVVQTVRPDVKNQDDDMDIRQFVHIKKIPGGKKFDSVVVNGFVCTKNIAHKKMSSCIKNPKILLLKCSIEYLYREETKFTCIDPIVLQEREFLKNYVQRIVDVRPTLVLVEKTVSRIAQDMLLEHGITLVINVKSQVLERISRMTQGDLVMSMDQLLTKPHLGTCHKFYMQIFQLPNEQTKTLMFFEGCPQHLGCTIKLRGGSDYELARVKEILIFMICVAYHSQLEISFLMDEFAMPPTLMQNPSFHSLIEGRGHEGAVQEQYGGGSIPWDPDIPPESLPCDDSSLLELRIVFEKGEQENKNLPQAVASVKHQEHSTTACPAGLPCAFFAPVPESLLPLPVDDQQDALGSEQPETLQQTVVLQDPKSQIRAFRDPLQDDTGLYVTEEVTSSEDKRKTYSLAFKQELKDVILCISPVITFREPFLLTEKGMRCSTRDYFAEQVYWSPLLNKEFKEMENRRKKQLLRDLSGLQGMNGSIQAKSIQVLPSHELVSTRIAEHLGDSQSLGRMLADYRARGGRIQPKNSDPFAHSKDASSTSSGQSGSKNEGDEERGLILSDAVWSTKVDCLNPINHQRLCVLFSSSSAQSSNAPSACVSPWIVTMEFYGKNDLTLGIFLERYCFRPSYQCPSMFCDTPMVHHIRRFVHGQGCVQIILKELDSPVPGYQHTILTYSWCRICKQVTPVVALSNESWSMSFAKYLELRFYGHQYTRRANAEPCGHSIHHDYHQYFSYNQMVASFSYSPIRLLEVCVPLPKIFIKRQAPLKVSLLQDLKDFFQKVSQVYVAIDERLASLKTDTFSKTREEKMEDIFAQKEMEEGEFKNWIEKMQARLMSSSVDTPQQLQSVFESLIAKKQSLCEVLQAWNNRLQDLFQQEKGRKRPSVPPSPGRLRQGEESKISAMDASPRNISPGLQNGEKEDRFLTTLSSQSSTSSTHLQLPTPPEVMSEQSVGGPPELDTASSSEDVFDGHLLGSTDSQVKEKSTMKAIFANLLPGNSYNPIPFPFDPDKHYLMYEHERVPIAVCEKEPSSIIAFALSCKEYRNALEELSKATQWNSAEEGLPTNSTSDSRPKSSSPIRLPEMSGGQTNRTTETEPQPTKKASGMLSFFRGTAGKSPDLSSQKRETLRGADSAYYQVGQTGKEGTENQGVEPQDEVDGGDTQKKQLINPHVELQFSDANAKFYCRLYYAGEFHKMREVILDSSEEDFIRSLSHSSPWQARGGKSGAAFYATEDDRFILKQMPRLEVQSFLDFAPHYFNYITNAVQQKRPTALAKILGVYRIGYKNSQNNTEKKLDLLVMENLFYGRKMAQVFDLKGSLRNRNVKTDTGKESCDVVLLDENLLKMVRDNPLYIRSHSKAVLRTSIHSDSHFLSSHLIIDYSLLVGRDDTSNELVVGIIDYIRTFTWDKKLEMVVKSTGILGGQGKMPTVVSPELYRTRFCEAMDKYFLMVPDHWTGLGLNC
Sequence of UniProt Q15054 (Q15054 whole entry, looked up): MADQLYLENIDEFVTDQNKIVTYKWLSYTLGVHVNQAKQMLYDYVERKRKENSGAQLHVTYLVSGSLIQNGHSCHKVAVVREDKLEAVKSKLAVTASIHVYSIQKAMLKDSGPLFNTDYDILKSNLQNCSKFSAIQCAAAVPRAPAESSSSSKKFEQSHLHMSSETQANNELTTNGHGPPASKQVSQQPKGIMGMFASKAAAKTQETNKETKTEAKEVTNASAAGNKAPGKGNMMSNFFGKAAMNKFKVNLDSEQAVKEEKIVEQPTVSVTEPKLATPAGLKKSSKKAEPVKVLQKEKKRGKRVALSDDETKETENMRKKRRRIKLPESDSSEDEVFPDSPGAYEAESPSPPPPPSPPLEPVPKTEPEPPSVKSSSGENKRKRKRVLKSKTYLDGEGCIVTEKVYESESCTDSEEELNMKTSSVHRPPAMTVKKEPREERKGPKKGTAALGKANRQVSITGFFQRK
Sequence of UniProt P49585 (P49585 whole entry, looked up): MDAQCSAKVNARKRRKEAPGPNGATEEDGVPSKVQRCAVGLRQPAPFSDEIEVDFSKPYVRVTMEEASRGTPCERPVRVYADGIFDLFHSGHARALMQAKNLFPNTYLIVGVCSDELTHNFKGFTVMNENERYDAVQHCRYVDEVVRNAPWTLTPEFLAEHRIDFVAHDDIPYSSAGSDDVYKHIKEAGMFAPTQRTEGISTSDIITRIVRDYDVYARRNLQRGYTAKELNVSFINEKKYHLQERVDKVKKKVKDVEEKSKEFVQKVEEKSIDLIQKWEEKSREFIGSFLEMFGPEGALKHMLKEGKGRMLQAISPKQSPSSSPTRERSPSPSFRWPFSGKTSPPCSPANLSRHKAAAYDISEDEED
Sequence of UniProt Q8IZL8 (Q8IZL8 whole entry, looked up): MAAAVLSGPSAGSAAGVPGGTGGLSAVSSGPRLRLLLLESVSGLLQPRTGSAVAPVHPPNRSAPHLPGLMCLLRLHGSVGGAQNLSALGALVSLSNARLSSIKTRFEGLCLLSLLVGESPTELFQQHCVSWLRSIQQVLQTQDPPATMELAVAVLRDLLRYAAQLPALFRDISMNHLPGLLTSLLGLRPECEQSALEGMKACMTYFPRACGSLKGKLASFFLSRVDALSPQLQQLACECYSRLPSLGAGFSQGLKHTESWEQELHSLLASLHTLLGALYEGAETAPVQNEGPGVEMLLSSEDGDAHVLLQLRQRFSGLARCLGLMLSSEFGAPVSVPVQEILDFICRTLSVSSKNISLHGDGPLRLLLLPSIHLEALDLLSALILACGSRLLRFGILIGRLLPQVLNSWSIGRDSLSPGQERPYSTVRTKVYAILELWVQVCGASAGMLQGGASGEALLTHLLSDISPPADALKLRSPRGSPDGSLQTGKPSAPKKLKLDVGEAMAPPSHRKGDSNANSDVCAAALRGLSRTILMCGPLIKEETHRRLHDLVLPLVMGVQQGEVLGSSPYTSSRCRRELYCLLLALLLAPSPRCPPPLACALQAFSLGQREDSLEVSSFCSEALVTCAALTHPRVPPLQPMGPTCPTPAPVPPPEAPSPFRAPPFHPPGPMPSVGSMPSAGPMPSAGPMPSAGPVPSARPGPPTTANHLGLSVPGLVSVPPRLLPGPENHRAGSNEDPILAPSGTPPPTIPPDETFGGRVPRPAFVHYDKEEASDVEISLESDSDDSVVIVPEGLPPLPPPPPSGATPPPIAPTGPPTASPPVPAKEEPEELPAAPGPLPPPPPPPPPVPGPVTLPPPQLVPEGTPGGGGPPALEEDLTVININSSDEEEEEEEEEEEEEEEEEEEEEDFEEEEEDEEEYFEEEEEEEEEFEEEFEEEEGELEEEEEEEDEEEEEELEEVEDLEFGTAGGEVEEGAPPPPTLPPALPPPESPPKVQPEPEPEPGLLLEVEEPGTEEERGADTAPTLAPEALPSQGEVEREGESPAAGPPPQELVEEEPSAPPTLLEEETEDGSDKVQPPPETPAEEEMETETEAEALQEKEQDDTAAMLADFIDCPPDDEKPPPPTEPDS
Sequence of UniProt Q9Y2Y1 (Q9Y2Y1 whole entry, looked up): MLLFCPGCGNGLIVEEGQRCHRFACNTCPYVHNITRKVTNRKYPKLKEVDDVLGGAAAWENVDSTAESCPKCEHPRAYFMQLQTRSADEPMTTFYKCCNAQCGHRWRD

Target	log2 fold change
PPP6R1 (UniProt Q9UPN7)	0.012
PLIN2 (UniProt Q99541)	0.03
PELP1 (UniProt Q8IZL8)	-0.024
PCGF2 (UniProt P35227)	0.087
PTPN23 (UniProt Q9H3S7)	0.027
PBK (UniProt Q96KB5)	0.134
POTEI (UniProt P0CG38)	-0.096
PDE4DIP isoform 4 (UniProt Q5VU43)	-0.002
PSMD2 (UniProt Q13200)	0.075
PPT2 isoform 3 (UniProt Q9UMR5)	-0.148
PLA2G15 (UniProt Q8NCC3)	0.015
PRPF38B (UniProt Q5VTL8)	-0.269 (active)
PELO (UniProt Q9BRX2)	0.158
PIGT (UniProt Q969N2)	0.005
PRKCQ (UniProt Q04759)	-0.374 (active)
PDCD6IP (UniProt Q8WUM4)	0.077
PRIM2 (UniProt P49643)	0.066
POLR2B (UniProt P30876)	0.18
PIP4P2 (UniProt Q8N4L2)	-0.058

Target	log2 fold change
PTMA (UniProt P06454)	-0.034
POLD3 (UniProt Q15054)	-0.076
PCTP (UniProt Q9UKL6)	0.003
PSMC3 (UniProt P17980)	0.067
POLR3K (UniProt Q9Y2Y1)	-0.027
PPP2R5C isoform 4 (UniProt Q13362)	0.029
PCYT1A (UniProt P49585)	-0.097
PEF1 (UniProt Q9UBV8)	-0.102
PITRM1 isoform 2 (UniProt Q5JRX3)	-0.023
PURA (UniProt Q00577)	0.287
PPIL1 (UniProt Q9Y3C6)	0.012
PIKFYVE (UniProt Q9Y2I7)	0.073
PNPLA8 (UniProt Q9NP80)	-0.034
PNPLA2 (UniProt Q96AD5)	0.095
PGGT1B (UniProt P53609)	-0.05
PI4K2A (UniProt Q9BTU6)	0
PRPF40A (UniProt O75400)	-0.061
POLD1 (UniProt P28340)	-0.025

Compound: C[C@H](Nc1ncnc2nc[nH]c12)c1cc2cccc(Cl)c2c(=O)n1-c1ccccc1 [duvelisib]
Experiment: as above
How it was run: as §1

Target	log2 fold change
PPP6R1 (UniProt Q9UPN7)	0.027
PLIN2 (UniProt Q99541)	0.098
PELP1 (UniProt Q8IZL8)	-0.055
PCGF2 (UniProt P35227)	0.124
PTPN23 (UniProt Q9H3S7)	0.116
PBK (UniProt Q96KB5)	0.006
POTEI (UniProt P0CG38)	0.019
PDE4DIP isoform 4 (UniProt Q5VU43)	0.072
PSMD2 (UniProt Q13200)	-0.064
PPT2 isoform 3 (UniProt Q9UMR5)	0.057
PLA2G15 (UniProt Q8NCC3)	-0.038
PRPF38B (UniProt Q5VTL8)	0.023
PELO (UniProt Q9BRX2)	0.011
PIGT (UniProt Q969N2)	-0.045
PRKCQ (UniProt Q04759)	0.022
PDCD6IP (UniProt Q8WUM4)	0.026
PRIM2 (UniProt P49643)	-0.038
POLR2B (UniProt P30876)	0.025
PIP4P2 (UniProt Q8N4L2)	0.068

Target	log2 fold change
PTMA (UniProt P06454)	0.006
POLD3 (UniProt Q15054)	0.018
PCTP (UniProt Q9UKL6)	-0.039
PSMC3 (UniProt P17980)	-0.048
POLR3K (UniProt Q9Y2Y1)	0.067
PPP2R5C isoform 4 (UniProt Q13362)	0.066
PCYT1A (UniProt P49585)	0.081
PEF1 (UniProt Q9UBV8)	0.103
PITRM1 isoform 2 (UniProt Q5JRX3)	0.072
PURA (UniProt Q00577)	-0.165
PPIL1 (UniProt Q9Y3C6)	0
PIKFYVE (UniProt Q9Y2I7)	0.005
PNPLA8 (UniProt Q9NP80)	-0.003
PNPLA2 (UniProt Q96AD5)	0.156
PGGT1B (UniProt P53609)	0.046
PI4K2A (UniProt Q9BTU6)	0.043
PRPF40A (UniProt O75400)	0.018
POLD1 (UniProt P28340)	0.004

— the supplement of paper PMC10849652
